Consider 19 compounds from the supplement of paper PMC7530171.

Structures are written as SMILES. ± gives the standard deviation.

In this assay the test system is THP-1. Put plainly: THP-1 cell loss relative to DMSO control; higher = more host cell loss (toxicity); extreme values may be limits of the assay. Particulars: 10 µM; 4 days; infection: M. tuberculosis H37Rv. As to the method:
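OICR kinase inhibitor library screened in duplicate at 10 uM against M. tuberculosis-infected THP-1 macrophages, 4 days at 37 C. THP-1 cell loss (cytotoxicity or loss of adherence) was quantified from Hoechst-stained nuclei counts by high-content imaging and normalised to the 1% DMSO control; 100 = complete loss of host cells.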
In turn, `N#CCNC(=O)c1ccc(-c2ccnc(Nc3ccc(N4CCOCC4)cc3)n2)cc1` came in with a THP-1 cell loss of 100%.
On to `O=C(NOC[C@H](O)CO)c1ccc(F)c(F)c1Nc1ccc(I)cc1F`, for which the THP-1 cell loss worked out at 100%.
For `Oc1ccc(Nc2nc(-c3ccc(Cl)cc3)cs2)cc1`, the THP-1 cell loss was determined as 100%.
The figure for `FC(F)(F)c1ccc(/C=C/c2nc(COc3ccc(CCCCn4ccnn4)cc3)co2)cc1` [Mubritinib] is 51 ± 24%; for `CC(C)(C)c1cnc(CSc2cnc(NC(=O)C3CCNCC3)s2)o1` it is 100%.
`O=C(NOCC1CC1)c1ccc(F)c(F)c1Nc1ccc(I)cc1Cl` registered a THP-1 cell loss of 100%.
The figure for `Cc1cc(F)c(Nc2ncnc3cc(OCc4ccccc4)ccc23)cc1O` is 5.29 ± 7.5%; for `NC1(c2ccc(-c3nc4ccn5c(=O)[nH]nc5c4cc3-c3ccccc3)cc2)CCC1` it is 34.3 ± 6.7%; for `CN1CC[C@H](c2c(O)cc(O)c3c(=O)cc(-c4ccccc4Cl)oc23)[C@H](O)C1` [Alvocidib] it is 100%.
The figure for `Nc1cc(C(F)(F)F)c(-c2cc(N3CCOCC3)nc(N3CCOCC3)n2)cn1` is 73.3 ± 38%; for `O=C(Nc1nc2ccccc2n1CCN1CCOCC1)c1cccc([N+](=O)[O-])c1` [IRAK-1/4 Inhibitor I] it is 2.5 ± 3.5%.
Compound `CCCOc1ccc(/C=C2/SC(=O)NC2=O)cc1` [PIM1/2 Kinase Inhibitor VI] gave a THP-1 cell loss of 4.36 ± 6.2%.
The figure for `Cn1cc(-c2cnc3ccc4ccc(CS(=O)(=O)NCc5ccccn5)cc4c(=O)c3c2)cn1` is 52.3 ± 67%; for `CN1CCC(CNc2ccc3ncc(-c4cccc(OC(F)(F)F)c4)n3n2)CC1` it is 55.8 ± 30%.
`COC(=O)Nc1ccc(-c2nc(N3CCOCC3)c3cnn(C4CCN(C(=O)OC)CC4)c3n2)cc1` came in with a THP-1 cell loss of 35.6 ± 0.38%.
Regarding `CO[C@H]1C[C@@H]2CC[C@@H](C)[C@@](O)(O2)C(=O)C(=O)N2CCCC[C@H]2C(=O)O[C@H]([C@H](C)C[C@@H]2CC[C@@H](O)[C@H](OC)C2)CC(=O)[C@H](C)/C=C(\C)[C@@H](O)[C@@H](OC)C(=O)[C@H](C)C[C@H](C)/C=C/C=C/C=C/1C` [Rapamycin], the THP-1 cell loss is 33.4 ± 6.3%.
The figure for `CC[C@@H]1/C=C(\C)C[C@H](C)C[C@H](OC)[C@H]2O[C@@](O)(C(=O)C(=O)N3CCCC[C@H]3C(=O)O[C@H](/C(C)=C/[C@@H]3CC[C@H](Cl)[C@H](OC)C3)[C@H](C)[C@@H](O)CC1=O)[C@H](C)C[C@@H]2OC` [Pimecrolimus] is 28.5 ± 3%; for `OCCC#Cc1nc(-c2ccc(F)cc2)c(-c2ccncc2)n1CCCc1ccccc1` it is 66.42 ± 0.12%; for `S=C(NCc1ccc2c(c1)OCO2)N1CCN(c2ncnc3c2oc2ccccc23)CC1` it is 20.7 ± 25%.
